According to PubChem BioAssay (NCATS):
Results filed as inconclusive are left out. Calls of active or inactive are those of the source. The call rests on the fitted dose curve; in most records, active means well fitted inhibition curve with a large enough effect; inconclusive means small, poorly fitted or top-dose-only effect; inactive means flat fitted curve, though single readings scatter.

These molecules were tested on MKL-2 (assay: qHTS assay to identify novel small-molecules to repurpose for Merkel cell carcinoma treatment (AID 1296009; further: nearly all actives have a fitted effect of over 60% in size)). Conditions: MCC and control cell lines, CellTiter-Glo viability, 72 h; series mostly up to 46 µM; activity change, negative = cytotoxicity: at the top concentration.
How it was run: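 CellTiter-Glo luminescence after 72 hr compound exposure at 37 degree celsius gave cell viability. Libraries NPC and MIPE were run as 8- and 11-point dose responses; RLUs normalized to DMSO (negative) and no-cell (cytotoxicity) controls.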
On the % scale 0 is the no-effect control and ±100 the full control effect; potency means the concentration at half of the fitted maximal effect.

SMILES	Potency	activity change, negative = cytotoxicity
CCCCCCCCCCOCC(O)CN (stereo unspecified)	23.7 µM (active)	–
COc1ccc(CCN2CCC(Nc3nc4ccccc4n3Cc3ccc(F)cc3)CC2)cc1	13.3 µM (active)	–
O=C(CCCN1CCC(O)(c2ccc(Br)cc2)CC1)c1ccc(F)cc1	–	-82.6% (inactive)
CCCCOc1ccc(C(=O)CCN2CCCCC2)cc1	2.66 µM (active)	–
Clc1ccc2c(c1)CCc1cccnc1C2=C1CCNCC1	26.6 µM (active)	–
COc1ccc(/C=C/C(=O)c2ccc(OC)cc2OC)cc1	5.31 µM (active)	–
CCOc1ccc(Cc2nccc3cc(OCC)c(OCC)cc23)cc1OCC	16.8 µM (active)	–
COC1=CC(=O)C[C@@H](C)[C@]12Oc1c(Cl)c(OC)cc(OC)c1C2=O	–	-17% (inactive)
Oc1c(I)cc(I)c2cccnc12	11.9 µM (active)	–
C[C@]12CCC(=O)C=C1[C@@H]1C[C@@H]1[C@H]1[C@@H]3[C@@H]4C[C@@H]4[C@@]4(CCC(=O)O4)[C@@]3(C)CC[C@@H]12	–	-0.305% (inactive)
CC1=C(C(=O)OC(C)C)C(c2cccc([N+](=O)[O-])c2)C(C(=O)OC2CN(C(c3ccccc3)c3ccccc3)C2)=C(N)N1 (stereo unspecified)	16.8 µM (active)	–
CCN(CC)CCOc1ccc(C(O)(Cc2ccc(Cl)cc2)c2ccc(C)cc2)cc1 (stereo unspecified)	7.5 µM (active)	–
O=C(CCN1CCC(c2ccccc2)C1)c1ccc2c(c1)OCCO2 (stereo unspecified)	0.841 µM (active)	–
CN(C)CC/C=C1\c2ccccc2Sc2ccc(Cl)cc21	11.9 µM (active)	–
CN1CCC(=C2c3ccccc3Sc3ccccc32)CC1	13.3 µM (active)	–
CC(=O)N/N=C/c1ccc([N+](=O)[O-])o1	6.68 µM (active)	–
